Results filed as inconclusive are left out. The source made the active and inactive calls. Rule for the calls: active = hit-call score of the fitted dose curve at least 0.9, where 1 is the maximum; inconclusive = response in the unintended direction; inactive = score below 0.9.

human Ephrin type-A Receptor 1 (EphA1), EPHA1 (gene 2041), sequence (P21709 whole entry, looked up): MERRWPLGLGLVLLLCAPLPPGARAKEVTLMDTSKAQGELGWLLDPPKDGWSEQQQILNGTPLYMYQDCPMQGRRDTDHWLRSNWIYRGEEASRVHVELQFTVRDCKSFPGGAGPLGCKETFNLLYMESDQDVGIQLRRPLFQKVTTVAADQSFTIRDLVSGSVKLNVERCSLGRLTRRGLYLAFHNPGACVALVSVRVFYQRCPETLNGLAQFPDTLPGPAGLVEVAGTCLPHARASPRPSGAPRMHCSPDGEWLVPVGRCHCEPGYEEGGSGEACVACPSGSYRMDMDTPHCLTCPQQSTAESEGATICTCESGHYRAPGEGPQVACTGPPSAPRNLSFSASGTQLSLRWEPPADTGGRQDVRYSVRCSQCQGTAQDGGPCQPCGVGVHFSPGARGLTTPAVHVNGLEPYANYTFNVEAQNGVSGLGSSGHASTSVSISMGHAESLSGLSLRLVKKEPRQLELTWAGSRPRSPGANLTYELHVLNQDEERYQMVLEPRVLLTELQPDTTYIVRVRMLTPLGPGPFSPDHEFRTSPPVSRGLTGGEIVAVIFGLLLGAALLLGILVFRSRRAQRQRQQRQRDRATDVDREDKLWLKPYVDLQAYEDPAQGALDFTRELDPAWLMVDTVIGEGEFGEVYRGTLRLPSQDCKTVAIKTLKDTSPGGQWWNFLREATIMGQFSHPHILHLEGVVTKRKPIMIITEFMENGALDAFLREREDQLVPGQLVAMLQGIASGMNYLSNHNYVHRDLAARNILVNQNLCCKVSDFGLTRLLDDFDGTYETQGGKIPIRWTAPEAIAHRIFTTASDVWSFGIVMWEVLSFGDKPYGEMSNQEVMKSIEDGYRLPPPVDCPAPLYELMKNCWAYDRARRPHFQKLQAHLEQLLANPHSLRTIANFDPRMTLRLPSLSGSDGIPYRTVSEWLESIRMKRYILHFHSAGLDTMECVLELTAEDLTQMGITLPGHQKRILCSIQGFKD
human Dual Specificity Protein Phosphatase 3 (DUSP3), DUSP3 (gene 1845), sequence (P51452 whole entry, looked up): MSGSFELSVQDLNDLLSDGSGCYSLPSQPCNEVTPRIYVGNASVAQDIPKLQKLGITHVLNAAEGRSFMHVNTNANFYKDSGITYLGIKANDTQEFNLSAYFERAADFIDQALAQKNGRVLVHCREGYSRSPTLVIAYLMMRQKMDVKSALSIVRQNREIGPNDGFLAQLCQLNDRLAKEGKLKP
human Epidermal Growth Factor Receptor (EGFR), EGFR (gene 1956), sequence (P00533 whole entry, looked up): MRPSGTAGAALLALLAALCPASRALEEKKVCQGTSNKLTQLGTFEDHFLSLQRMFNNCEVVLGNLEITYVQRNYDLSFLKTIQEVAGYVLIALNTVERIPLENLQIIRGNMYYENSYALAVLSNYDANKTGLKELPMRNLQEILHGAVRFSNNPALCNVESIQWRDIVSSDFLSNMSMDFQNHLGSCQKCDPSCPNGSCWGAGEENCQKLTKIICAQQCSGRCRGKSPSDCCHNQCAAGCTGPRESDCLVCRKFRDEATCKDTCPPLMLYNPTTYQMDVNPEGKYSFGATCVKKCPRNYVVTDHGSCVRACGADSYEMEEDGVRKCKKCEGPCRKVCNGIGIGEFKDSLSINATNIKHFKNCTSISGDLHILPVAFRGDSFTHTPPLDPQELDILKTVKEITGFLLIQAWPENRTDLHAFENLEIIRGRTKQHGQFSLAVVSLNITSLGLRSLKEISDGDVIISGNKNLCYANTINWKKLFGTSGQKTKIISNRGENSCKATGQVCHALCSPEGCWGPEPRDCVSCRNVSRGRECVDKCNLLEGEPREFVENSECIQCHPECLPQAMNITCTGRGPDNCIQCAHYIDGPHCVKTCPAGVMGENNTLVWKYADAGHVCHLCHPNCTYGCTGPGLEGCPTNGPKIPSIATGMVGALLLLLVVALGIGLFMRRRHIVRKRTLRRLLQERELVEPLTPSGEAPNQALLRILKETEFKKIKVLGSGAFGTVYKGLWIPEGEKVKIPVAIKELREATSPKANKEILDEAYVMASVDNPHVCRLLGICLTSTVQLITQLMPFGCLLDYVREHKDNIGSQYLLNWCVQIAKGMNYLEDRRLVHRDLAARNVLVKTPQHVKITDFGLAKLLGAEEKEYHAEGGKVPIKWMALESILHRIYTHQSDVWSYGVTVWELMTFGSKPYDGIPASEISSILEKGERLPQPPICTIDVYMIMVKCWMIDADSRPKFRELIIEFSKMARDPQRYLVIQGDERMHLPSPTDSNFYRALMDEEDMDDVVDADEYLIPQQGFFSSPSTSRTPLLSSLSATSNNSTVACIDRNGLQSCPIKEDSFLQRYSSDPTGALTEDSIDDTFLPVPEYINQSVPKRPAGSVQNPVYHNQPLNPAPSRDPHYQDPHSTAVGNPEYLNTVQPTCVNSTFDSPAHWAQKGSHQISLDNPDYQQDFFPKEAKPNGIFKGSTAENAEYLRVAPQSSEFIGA

The target in one assay is human Beta-secretase (BACE), BACE1 (gene 23621) (UniProt P56817). Briefly: NVS_ENZ_hBACE: NovaScreen (NVS) Enzymatic Assay for human Beta-secretase (BACE) (AID 2283140).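 Note: hits are inhibitors that reduce fluorescent substrate signal versus DMSO.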 In outline: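 Cell-free fluorescence-intensity assay of recombinant BACE1 expressed in SF9 cells, read 1 hour after dosing. Loss of signal indicates reduced protease activity, fitted relative to DMSO negative control. Primary screen at 25 uM in duplicate; actives followed in concentration series.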
human Beta-secretase (BACE), BACE1 (gene 23621), sequence (P56817 whole entry, looked up): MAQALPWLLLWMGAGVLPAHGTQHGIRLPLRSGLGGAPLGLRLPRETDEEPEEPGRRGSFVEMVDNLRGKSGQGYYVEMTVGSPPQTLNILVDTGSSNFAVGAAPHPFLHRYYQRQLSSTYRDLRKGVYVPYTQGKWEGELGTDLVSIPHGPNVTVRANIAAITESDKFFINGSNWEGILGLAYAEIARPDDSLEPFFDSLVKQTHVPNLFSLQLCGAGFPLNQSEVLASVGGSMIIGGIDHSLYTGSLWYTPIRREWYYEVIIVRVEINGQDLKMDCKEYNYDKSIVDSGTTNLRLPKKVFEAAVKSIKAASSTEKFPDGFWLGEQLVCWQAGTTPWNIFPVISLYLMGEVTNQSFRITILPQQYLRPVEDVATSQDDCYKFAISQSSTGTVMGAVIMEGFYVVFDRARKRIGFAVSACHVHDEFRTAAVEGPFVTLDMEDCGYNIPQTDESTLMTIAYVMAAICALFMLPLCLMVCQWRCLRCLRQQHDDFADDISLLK
For `Nc1c(Oc2ccccc2)cc(O)c2c1C(=O)c1ccccc1C2=O`, the AC50 was 5.73 µM (active). For `BrCCCCBr`, the call was inactive.

In the case of `O=C(N[C@H]1CN2CCC1CC2)c1ccc2c(c1)OCCO2`, the molecule was classed as inactive. Consider `CCCCCCCCCCCCc1cccc(S(=O)(=O)O)c1`, for which the AC50 is 0.428 µM (active). Same read-out and setting: the figure for `O=C(Cc1ccccc1)OCCc1ccccc1` is 25 µM (active).

`CN(C)C(=S)S`: the call was inactive.

For the molecule `CC(C)O.CC(C)O.OCCN(CCO)CCO.OCCN(CCO)CCO.[Ti]`, the AC50 is 7.67 µM (active). Same read-out and setting: the result for `Nc1ccc(N)cc1` reads 15.1 µM (active).

For a further assay, the target named is human Aurora Kinase A - serine/threonine-protein Kinase 6 (AurA), AURKA (gene 6790) (UniProt O14965). In words: NVS_ENZ_hAurA: NovaScreen (NVS) Enzymatic Assay for human Aurora Kinase A - serine/threonine-protein Kinase 6 (AurA) (AID 2283142). In short, it runs like this: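 Cell-free enzymatic assay with human Aurora A, 1 hour after dosing. Fluorescent substrate turnover detected after electrophoretic mobility shift separation of substrate and product. Screened at 25 uM, actives retested in concentration-response up to 50 uM.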
human Aurora Kinase A - serine/threonine-protein Kinase 6 (AurA), AURKA (gene 6790), sequence (O14965 whole entry, looked up): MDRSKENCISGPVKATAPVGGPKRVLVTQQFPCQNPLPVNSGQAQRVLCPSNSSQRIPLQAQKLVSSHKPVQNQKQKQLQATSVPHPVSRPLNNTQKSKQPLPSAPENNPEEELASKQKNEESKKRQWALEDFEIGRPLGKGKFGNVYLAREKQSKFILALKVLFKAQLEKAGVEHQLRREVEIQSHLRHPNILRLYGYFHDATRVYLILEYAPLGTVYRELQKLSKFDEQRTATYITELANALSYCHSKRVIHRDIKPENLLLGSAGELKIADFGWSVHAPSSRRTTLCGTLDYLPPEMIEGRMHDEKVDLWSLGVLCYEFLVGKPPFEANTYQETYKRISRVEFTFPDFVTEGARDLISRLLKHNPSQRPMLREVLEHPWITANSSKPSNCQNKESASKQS
Turning to `CCCCCCCCCCCCOS(=O)(=O)O`, the AC50 is 28.5 µM (active).

`N#Cc1cccnc1`: the result was inactive.

As for `Clc1cccc(Cl)c1Cl`, the call was inactive. Still for that read-out and setting: the entry for `O=C(N[C@H]1CN2CCC1CC2)c1ccc2c(c1)OCCO2` is “inactive”. Take `CCCCCCCCCCCCc1cccc(S(=O)(=O)O)c1`: the AC50 was 16.1 µM (active).

Regarding `CC(C)O.CC(C)O.OCCN(CCO)CCO.OCCN(CCO)CCO.[Ti]`, the AC50 is 4.96 µM (active).

The target in another assay is human Colony Stimulating Factor 1 Receptor (CSF1R), CSF1R (gene 1436) (UniProt P07333). Briefly: NVS_ENZ_hCSF1R: NovaScreen (NVS) Enzymatic Assay for human Colony Stimulating Factor 1 Receptor (CSF1R) (AID 2283150). In outline: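 Cell-free recombinant human CSF1R kinase with fluorescent substrate, product separated by electrophoretic mobility shift; read 1 h after dosing. Primary screen at 25 uM in duplicate, actives then in concentration-response up to 50 uM, relative to DMSO.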
human Colony Stimulating Factor 1 Receptor (CSF1R), CSF1R (gene 1436), sequence (P07333 whole entry, looked up): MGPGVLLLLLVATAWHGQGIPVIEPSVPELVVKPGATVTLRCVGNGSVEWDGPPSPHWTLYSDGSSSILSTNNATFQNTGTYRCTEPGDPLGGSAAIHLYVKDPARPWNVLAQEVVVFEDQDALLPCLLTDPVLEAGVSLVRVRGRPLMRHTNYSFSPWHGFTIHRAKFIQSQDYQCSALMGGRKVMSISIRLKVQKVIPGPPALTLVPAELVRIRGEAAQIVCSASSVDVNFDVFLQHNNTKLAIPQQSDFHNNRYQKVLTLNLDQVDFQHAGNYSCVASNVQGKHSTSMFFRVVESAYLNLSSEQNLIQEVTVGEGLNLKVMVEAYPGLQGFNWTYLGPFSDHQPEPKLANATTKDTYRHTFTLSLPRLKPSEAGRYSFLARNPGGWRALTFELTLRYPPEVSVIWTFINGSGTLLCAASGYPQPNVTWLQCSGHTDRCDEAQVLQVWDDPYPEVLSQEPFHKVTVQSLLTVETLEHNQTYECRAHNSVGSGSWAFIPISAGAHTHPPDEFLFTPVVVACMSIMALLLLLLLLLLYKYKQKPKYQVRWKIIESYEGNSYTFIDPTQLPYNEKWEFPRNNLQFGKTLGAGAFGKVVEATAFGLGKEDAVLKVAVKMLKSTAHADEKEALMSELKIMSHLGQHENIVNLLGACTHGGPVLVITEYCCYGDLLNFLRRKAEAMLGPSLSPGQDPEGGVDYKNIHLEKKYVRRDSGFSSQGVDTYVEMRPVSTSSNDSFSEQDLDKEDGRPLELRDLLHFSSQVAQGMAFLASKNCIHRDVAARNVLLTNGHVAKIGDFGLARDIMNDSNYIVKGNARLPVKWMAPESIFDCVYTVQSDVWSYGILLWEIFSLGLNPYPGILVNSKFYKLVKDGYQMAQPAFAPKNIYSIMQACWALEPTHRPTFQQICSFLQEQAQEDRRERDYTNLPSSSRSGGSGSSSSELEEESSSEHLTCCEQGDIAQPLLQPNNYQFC
On to `N#Cc1cccnc1`, for which the molecule was called inactive. Take `O=C(N[C@H]1CN2CCC1CC2)c1ccc2c(c1)OCCO2`: the molecule was called inactive. Take `CCCCCCCCCCCCc1cccc(S(=O)(=O)O)c1`: the AC50 was 17.3 µM (active).

Another assay deals with human Epidermal Growth Factor Receptor (EGFR), EGFR (gene 1956) (UniProt P00533). Briefly: NVS_ENZ_hEGFR: NovaScreen (NVS) Enzymatic Assay for human Epidermal Growth Factor Receptor (EGFR) (AID 2283151). On the procedure:
NVS_ENZ_hEGFR is a biochemical, single-readout assay that uses extracted gene-proteins in a cell-free assay. Measurements were taken 1 hour after chemical dosing in a 384-well plate.NVS_ENZ_hEGFR is one of one assay component(s) measured or calculated from the NVS_ENZ_hEGFR assay. It is designed to make measurements of enzyme activity, a form of enzyme reporter, as detected with fluorescence intensity signals by Fluorescence and electrophoretic mobility shift technology.Data from the assay component NVS_ENZ_hEGFR was analyzed into 1 assay endpoint. This assay endpoint, NVS_ENZ_hEGFR, was analyzed in the positive analysis fitting direction relative to DMSO as the negative control and baseline of activity. Using a type of enzyme reporter, loss-of-signal activity can be used to understand changes in the enzymatic activity as they relate to the gene EGFR. Furthermore, this assay endpoint can be referred to as a primary readout, because this assay has produced multiple assay endpoints where this one serves a enzymatic activity function. To generalize the intended target to other relatable targets, this assay endpoint is annotated to the kinase intended target family, where the subfamily is receptor tyrosine kinase.
Binding assays used specific radioligands (tritiated, iodinated) with non-radioactive competitive displacement ligands in agonist or antagonist protocols (as indicated) and various reference compounds and inhibitors to titrate specific binding to receptors and transporters. Most enzyme assays (CYPs, kinases, phosphatases, proteases, HDACs) used recombinant protein and specific substrates (fluorescence mostly, some colorimetric and radioactive) and inhibitors, followed by a biochemical separation of substrate and product. All assays for the biochemical HTS were initially run in duplicate at a single concentration (10 uM for CYP450 assays and 25 uM for all others). Assay-chemical combinations meeting a pre-defined threshold (e.g., 30% inhibition and other criteria defined below) were then run in singleton concentration-response format with maximum concentration of 20 uM for CYPs and 50 uM for all others. Each assay was run with positive and negative controls, and concurrent controls on every plate. The follow-up (secondary) screen tested active chemical-pairs in concentration series, as well as a few additional assays not tested in the primary screen, some selected negative inactives, and several cases re-run in the concentration series for confirmatory purposes.
For the molecule `CCCCCCCCCCCCOS(=O)(=O)O`, the AC50 is 36.5 µM (active). For `Clc1cccc(Cl)c1Cl`, the call was inactive.

With `O=C(N[C@H]1CN2CCC1CC2)c1ccc2c(c1)OCCO2`, the call was inactive. Take `CCCCCCCCCCCCc1cccc(S(=O)(=O)O)c1`: the concentration at half-maximal activity (AC50) was 19.6 µM (active).

A further assay has as its target human Dual Specificity Protein Phosphatase 3 (DUSP3), DUSP3 (gene 1845) (UniProt P51452). In words: NVS_ENZ_hDUSP3: NovaScreen (NVS) Enzymatic Assay for human Dual Specificity Protein Phosphatase 3 (DUSP3) (AID 2283152).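 Note: phosphatase activity of recombinant human DUSP3 on a fluorogenic substrate without cells.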 In outline:
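Cell-free assay with recombinant human DUSP3 and fluorogenic substrate, read by fluorescence intensity. Primary screen ran duplicate at 25 uM; actives followed up in concentration series; loss of signal versus DMSO scored.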
`O=c1oc2ccccc2c(O)c1C(CC(O)c1ccc(-c2ccc(Br)cc2)cc1)c1ccccc1` (stereo unspecified): the AC50 is 9.57 µM (active).

Turning to `CCCCCCCCCCCCc1cccc(S(=O)(=O)O)c1`, the AC50 is 16.8 µM (active). For the molecule `O=C(O)C1(c2ccc3c(c2)OC[C@H](Cc2ccc(-c4ccccc4)cc2)[C@H]3O)CCCC1`, the AC50 is 13.8 µM (active). On to `CCOP(=S)(OCC)OP(=S)(OCC)OCC`, for which the AC50 is 17 µM (active). Same read-out and setting: the result for `Cc1cc(C(C)(C)c2ccc(O)c(C)c2)ccc1O` reads 12.5 µM (active). Same read-out and setting: the figure for `CN(C)C(=S)S` is 8.6 µM (active); for `CCOC(=O)CCN(SN(C)C(=O)Oc1cccc2c1OC(C)(C)C2)C(C)C` it is 9.03 µM (active); for `CC(C)O.CC(C)O.OCCN(CCO)CCO.OCCN(CCO)CCO.[Ti]` it is 10.3 µM (active).

Turning to `CCOC(=O)C(SP(=S)(OC)OC)c1ccccc1` (stereo unspecified), the AC50 was 18.7 µM (active).

The next assay deals with human Esterase Plasma (ES), BCHE (gene 590) (UniProt P06276). In words: NVS_ENZ_hES: NovaScreen (NVS) Enzymatic Assay for human Esterase Plasma (ES) (AID 2283157). In outline: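 Chemicals were added to plasma-extracted human enzyme in a cell-free format, and activity was read colorimetrically after 0.25 hour. Activity loss was referenced to DMSO; concentration-response top dose was 50 uM.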
human Esterase Plasma (ES), BCHE (gene 590), sequence (P06276 whole entry, looked up): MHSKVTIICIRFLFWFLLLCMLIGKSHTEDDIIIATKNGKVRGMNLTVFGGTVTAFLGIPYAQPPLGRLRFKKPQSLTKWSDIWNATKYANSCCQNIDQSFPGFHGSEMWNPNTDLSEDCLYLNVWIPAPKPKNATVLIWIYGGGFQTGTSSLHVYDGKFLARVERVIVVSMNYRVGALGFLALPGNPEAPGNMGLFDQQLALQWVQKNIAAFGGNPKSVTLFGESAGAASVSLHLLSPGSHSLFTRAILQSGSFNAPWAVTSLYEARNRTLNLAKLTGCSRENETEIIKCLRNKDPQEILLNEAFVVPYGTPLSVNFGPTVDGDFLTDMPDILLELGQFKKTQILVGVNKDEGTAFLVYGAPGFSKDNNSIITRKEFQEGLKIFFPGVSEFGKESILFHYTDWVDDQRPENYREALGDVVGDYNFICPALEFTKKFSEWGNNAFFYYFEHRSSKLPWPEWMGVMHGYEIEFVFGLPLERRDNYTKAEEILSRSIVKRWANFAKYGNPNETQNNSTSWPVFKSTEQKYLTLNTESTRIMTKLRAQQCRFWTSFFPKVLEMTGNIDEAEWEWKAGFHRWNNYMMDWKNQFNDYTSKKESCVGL
`CCOP(=S)(OCC)OP(=S)(OCC)OCC`: the AC50 is 2.56 µM (active). On the same count and under the same terms, the figure for `N#CCCC(Br)(C#N)CBr` (stereo unspecified) is 19.2 µM (active); for `CCOP(=O)(OCC)OC(=CCl)c1ccc(Cl)cc1Cl` it is 1.22 µM (active).

In the case of `CCOC(=O)CCN(SN(C)C(=O)Oc1cccc2c1OC(C)(C)C2)C(C)C`, the AC50 is 14 µM (active). On the same count and under the same terms, the figure for `CCOC(=O)C(SP(=S)(OC)OC)c1ccccc1` (stereo unspecified) is 4.29 µM (active); for `CCN(CC)C(=O)C(Cl)=C(C)OP(=O)(OC)OC` it is 25 µM (active). For `Nc1ccc(N)cc1`, the molecule was classed as inactive.

The target in a further assay is human Ephrin type-A Receptor 1 (EphA1), EPHA1 (gene 2041) (UniProt P21709). In words: NVS_ENZ_hEphA1: NovaScreen (NVS) Enzymatic Assay for human Ephrin type-A Receptor 1 (EphA1) (AID 2283158).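 Note: activity is signal loss versus DMSO meaning EphA1 kinase inhibition.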 In short, it runs like this:
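Chemicals first tested in duplicate at 25 uM against recombinant EphA1 with a fluorescent substrate; those passing threshold went to singleton dose-response topping at 50 uM. Activity read 1 h later as mobility-shift fluorescence, loss of signal relative to DMSO.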
On to `c1ccc2sc(SNC3CCCCC3)nc2c1`, for which the AC50 is 13.9 µM (active). As to `CC(C)[N+](=O)[O-]`, the molecule was called inactive.

Regarding `N#Cc1cccnc1`, the outcome was inactive.

With `Nc1c(Oc2ccccc2)cc(O)c2c1C(=O)c1ccccc1C2=O`, the molecule was called inactive. Still for that read-out and setting: the result for `O=c1oc2ccccc2c(O)c1C(CC(O)c1ccc(-c2ccc(Br)cc2)cc1)c1ccccc1` (stereo unspecified) reads “inactive”; that for `OC[P+](CO)(CO)CO`, “inactive”. As to `O=C(Cl)OCCOCCOC(=O)Cl`, the AC50 was 6.6 µM (active).

With `Clc1cccc(Cl)c1Cl`, the result was inactive. In the case of `ClCCCCl`, the AC50 was 10.5 µM (active). Regarding `O=S(=O)(c1ccc(Cl)cc1)c1cc(Cl)c(Cl)cc1Cl`, the result was inactive. Take `O=C(N[C@H]1CN2CCC1CC2)c1ccc2c(c1)OCCO2`: the result was inactive. With `CCCCCCCCCCCCc1cccc(S(=O)(=O)O)c1`, the AC50 is 32.9 µM (active).

`CC1CC(=O)O1` (stereo unspecified): the molecule was classed as inactive. Still for that read-out and setting: the result for `C=C(C)C(=O)OCC(CC)CCCC` (stereo unspecified) reads “inactive”.

Take `CC(C)(C#N)N=NC(C)(C)C#N`: the molecule was called inactive.

As to `CNC(=O)CSP(=O)(OC)OC`, the molecule was called inactive.

For `CCCCC(CC)COC(=O)Cl` (stereo unspecified), the result was inactive.

As to `COc1ccccc1N`, the molecule was called inactive.

In the case of `CCOP(=O)(OCC)OC(=CCl)c1ccc(Cl)cc1Cl`, the call was inactive. `c1ccc(-c2cccc(-c3ccccc3)c2)cc1`: the AC50 was 2.51 µM (active). `O=[N+]([O-])c1ccc(Nc2ccccc2)cc1`: the result was inactive. Consider `CCOC(=O)CCN(SN(C)C(=O)Oc1cccc2c1OC(C)(C)C2)C(C)C`, for which the AC50 is 4.87 µM (active). Turning to `CC(C)O.CC(C)O.OCCN(CCO)CCO.OCCN(CCO)CCO.[Ti]`, the molecule was called inactive. On the same count and under the same terms, the entry for `Nc1ccc(N)cc1` is “inactive”.

One may read the AC50 as the concentration at which the activity in the assay is half-maximal.

Values taken from PubChem BioAssay (EPA / NIEHS).
